Here are results for five molecules from PubChem BioAssay.

Active and inactive are the calls of the source.

Assay [1] concerns Plasmodium falciparum Sir2 (PF13_0152, Sir2A). Briefly: Plasmodium falciparum Sir2A binding compounds – biochemical, small-molecule microarray, 635 nm fluorescence, primary screen (AID 1098).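 Also: score merges spot fluorescence intensity with its signal-to-noise ratio.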 The conditions noted are these: fluorescence 635 nm, higher = more signal.
A short description of assay [2]: probe aDKK1 binding to arrayed compounds – biochemical, biotinylated probe, 635/667 nm fluorescence, primary screen (AID 1099).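 Also: score merges 667nm spot fluorescence with signal to noise across triplicate slides.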 The conditions noted are these: small-molecule microarray, higher = more signal.
Assay [3] can be described thus: probe aCHRDL2 binding to arrayed compounds – biochemical, biotinylated probe, 635/667 nm fluorescence, primary screen (AID 1100). The conditions noted are these: small-molecule microarray, higher = more signal.
Assay [4] in a line: change in splice reporter luminescence, either direction, cell-based, HEK293, spliceosome inhibition project, primary screen (AID 1101).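 Also: HEK293 cells carrying a splicing-competent luciferase reporter gene; test concentration not given here.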 The following applies: HEK293 splicing luciferase reporter, 24 h, higher = more signal, called active from +8 up or from −8 down. Background: Reporter assays use an easily measured gene product as a stand-in for the process of interest.
For assay [5], the target named is Fibroblast growth factor 10 (Homo sapiens) (UniProt O15520). Description: compounds binding fibroblast growth factor 10 – biochemical, small-molecule microarray, 635 nm fluorescence, primary screen (AID 1102). The following applies: FGF10 binding, fluorescence 635 nm, higher = more signal.
Chain of Fibroblast growth factor 10 (Homo sapiens) (O15520 whole entry, looked up): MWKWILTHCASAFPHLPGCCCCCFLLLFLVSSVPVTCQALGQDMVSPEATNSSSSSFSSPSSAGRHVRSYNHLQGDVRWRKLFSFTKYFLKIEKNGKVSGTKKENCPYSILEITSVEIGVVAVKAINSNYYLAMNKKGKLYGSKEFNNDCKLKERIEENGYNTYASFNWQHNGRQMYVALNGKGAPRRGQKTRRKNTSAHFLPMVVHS
For assay [6], the system named is glycogen synthase kinase-3 (GSK3A per assay name; protocol says GSK3B). Briefly: compounds binding glycogen synthase kinase-3 – biochemical, small-molecule microarray, 635 nm fluorescence, GSK3A, primary screen (AID 1103). Also: the record names both GSK3A and GSK3B. The conditions noted are these: fluorescence 635 nm, higher = more signal.
Assay [7] addresses Epidermal growth factor receptor (Homo sapiens) (UniProt P00533). Description: compounds binding epidermal growth factor receptor – biochemical, small-molecule microarray, 635 nm fluorescence, primary screen (AID 1104).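 Also: score merges 667 nm emission intensity with spot signal to noise over triplicate slides.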 The following applies: EGFR binding, higher = more signal.
Assay [8] concerns the target Follistatin-related protein 3 (Homo sapiens) (UniProt O95633). Description: compounds binding follistatin-related protein 3 – biochemical, small-molecule microarray, 635 nm fluorescence, primary screen (AID 1105).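 Also: score merges emission near 667 nm and signal to noise per printed spot across three slides.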 The conditions noted are these: FSTL3 binding, higher = more signal.
In assay [9] the target is Dickkopf-related protein 1 (Homo sapiens) (UniProt O94907). Briefly: small molecules binding DKK1 protein – biochemical, small-molecule microarray, 635 nm fluorescence scan, primary screen (AID 1106).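 Also: score merges emission near 667 nm with signal to noise over three replicate slides.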 The conditions noted are these: higher = more signal.
Chain of Dickkopf-related protein 1 (Homo sapiens) (O94907 whole entry, looked up): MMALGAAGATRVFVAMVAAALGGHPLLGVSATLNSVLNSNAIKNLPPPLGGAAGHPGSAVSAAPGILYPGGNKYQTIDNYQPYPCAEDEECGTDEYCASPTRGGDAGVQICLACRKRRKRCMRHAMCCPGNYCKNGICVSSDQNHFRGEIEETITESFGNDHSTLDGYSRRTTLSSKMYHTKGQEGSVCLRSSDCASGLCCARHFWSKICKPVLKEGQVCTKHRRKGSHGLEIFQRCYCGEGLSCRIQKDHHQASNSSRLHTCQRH
The test system of assay [10] is Inhibin beta A chain (activin A). Description: small molecules binding activin A – biochemical, small-molecule microarray, 635 nm fluorescence scan, primary screen (AID 1107).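 Also: mouse activin A protein probed at 4.33 µg/mL on printed slides; score merges bound-protein fluorescence near 667 nm with spot signal-to-noise.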 The following applies: INHBA, higher = more signal.
Assay [11] relates to Human papillomavirus type 1a protein E7 (residues 44-93). Briefly: small molecules binding HPV E7 44-93 – biochemical, small-molecule microarray, residues 44-93, 635 nm fluorescence, primary screen (AID 1108).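 Also: E7 fragment applied at 1 µg/mL in TBST for 1 h at 4 C; score combines spot fluorescence with its signal to noise ratio.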 The conditions noted are these: fluorescence 635 nm, higher = more signal.
The nature of assay [12]: hepatitis C replication reporter changes, two-sided – Huh7 cells, luciferase reporter, HCV replication inhibitor project, primary screen (AID 1109).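 Also: huh7 hepatoma cells harbouring a luciferase neomycin HCV replicon reporter; luciferase luminescence as measure of HCV replicon replication; test concentration not given here.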 The conditions noted are these: Huh7 HCV replicon luciferase reporter, 48 h; higher = more signal.
The target of assay [13] is Left-right determination factor 2 (Homo sapiens) (UniProt O00292). Description: small molecules binding LEFTY2 protein – biochemical, small-molecule microarray, 635 nm fluorescence scan, primary screen (AID 1110). The following applies: higher = more signal.
Chain of Left-right determination factor 2 (Homo sapiens) (O00292 whole entry, looked up): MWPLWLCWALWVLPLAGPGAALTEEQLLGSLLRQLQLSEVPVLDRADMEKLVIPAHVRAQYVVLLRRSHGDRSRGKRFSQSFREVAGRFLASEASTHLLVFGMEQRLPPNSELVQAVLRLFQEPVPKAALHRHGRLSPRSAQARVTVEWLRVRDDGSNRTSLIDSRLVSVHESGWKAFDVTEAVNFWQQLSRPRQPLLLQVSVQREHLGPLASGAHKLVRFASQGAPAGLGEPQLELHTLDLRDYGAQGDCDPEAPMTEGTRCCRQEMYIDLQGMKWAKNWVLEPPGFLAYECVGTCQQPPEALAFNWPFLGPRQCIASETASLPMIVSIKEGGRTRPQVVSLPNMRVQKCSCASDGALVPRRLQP
Assay [14] deals with Calmodulin-1 (Homo sapiens) (UniProt P0DP23). Briefly: small molecules binding calmodulin-1 with EGTA – biochemical, small-molecule microarray, Cy5-labelled CALM1, profiling panel (AID 1111).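 Also: labelled calmodulin applied in Tris saline Tween buffer holding calcium plus EGTA and DTT.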 The following applies: Cy5-CALM1 binding fluorescence, higher = more signal.
Assay [15] has the same target. Description: small molecules binding Ca-loaded calmodulin-1 – biochemical, small-molecule microarray, Cy5-labelled CALM1, plus calcium, artefact control for SMM control-protein annotation, profiling panel (AID 1112).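 Also: score merges spot fluorescence with signal to noise from triplicate slides.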 The following applies: Cy5-CALM1 binding fluorescence, higher = more signal.
Assay [16] in a line: probe aWnt5a binding to arrayed compounds – biochemical, biotinylated probe, 635/667 nm fluorescence, primary screen (AID 1113).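 Also: score merges 667 nm fluorescence intensity with signal-to-noise per printed feature.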 The conditions noted are these: small-molecule microarray, higher = more signal.
Assay [17] can be described thus: probe aShh binding to arrayed compounds – biochemical, biotinylated probe, 635/667 nm fluorescence, primary screen (AID 1114).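 Also: probe is biotin-labelled aShh protein from a stem cell growth factor screen; measures binding of labelled protein to compounds printed on the slide; score merges feature fluorescence at 667 nm with signal-to-noise.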 The conditions noted are these: small-molecule microarray, higher = more signal.
A short description of assay [18]: probe aNog binding to arrayed compounds – biochemical, biotinylated probe, 635/667 nm fluorescence, primary screen (AID 1115).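 Also: probe is biotinylated aNog protein used at 0.15 µg/mL for 1 h at 4 C; z-score combines 667 nm fluorescence of each spot with its signal to noise.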 The conditions noted are these: small-molecule microarray, higher = more signal.
In assay [19] the target is Torsin-1A-interacting protein 1 (Homo sapiens) (UniProt Q5JTV8). Description: compound microarray binding of lysate hLAP1 – cell lysate, small-molecule microarray, COS7 lysate, 635/667 nm fluorescence, primary screen (AID 1116). The conditions noted are these: 635 nm fluorescence, higher = more signal.
Chain of Torsin-1A-interacting protein 1 (Homo sapiens) (Q5JTV8 whole entry, looked up): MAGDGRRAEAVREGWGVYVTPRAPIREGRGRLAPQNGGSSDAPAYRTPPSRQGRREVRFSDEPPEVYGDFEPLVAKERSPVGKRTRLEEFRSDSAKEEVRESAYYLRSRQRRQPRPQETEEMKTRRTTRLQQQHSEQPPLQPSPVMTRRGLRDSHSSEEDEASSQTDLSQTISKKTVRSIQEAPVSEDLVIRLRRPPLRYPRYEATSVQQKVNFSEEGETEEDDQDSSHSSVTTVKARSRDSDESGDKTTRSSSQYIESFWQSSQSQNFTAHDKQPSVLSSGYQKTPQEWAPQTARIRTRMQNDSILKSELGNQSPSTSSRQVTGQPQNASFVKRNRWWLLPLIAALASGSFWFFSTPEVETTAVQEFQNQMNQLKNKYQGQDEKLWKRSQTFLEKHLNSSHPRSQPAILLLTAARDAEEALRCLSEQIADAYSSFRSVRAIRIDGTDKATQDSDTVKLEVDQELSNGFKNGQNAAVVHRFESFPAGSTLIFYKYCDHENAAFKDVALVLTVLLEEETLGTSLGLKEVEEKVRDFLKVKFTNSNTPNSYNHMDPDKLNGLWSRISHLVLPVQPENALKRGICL
The target of assay [20] is Alpha-bungarotoxin (Bungarus multicinctus) (UniProt P60615). Briefly: compounds binding labelled alpha-BTX control protein – biochemical, small-molecule microarray, Alexa647 label, 635/667 nm fluorescence, artefact control for SMM control protein annotation, profiling panel (AID 1117). The conditions noted are these: alpha-BTX-A647 binding fluorescence, higher = more signal.
Chain of Alpha-bungarotoxin (Bungarus multicinctus) (P60615 whole entry, looked up): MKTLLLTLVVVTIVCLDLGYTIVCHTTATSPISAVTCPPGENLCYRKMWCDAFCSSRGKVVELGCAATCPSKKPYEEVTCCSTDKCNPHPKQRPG

Chain of Follistatin-related protein 3 (Homo sapiens) (O95633 whole entry, looked up): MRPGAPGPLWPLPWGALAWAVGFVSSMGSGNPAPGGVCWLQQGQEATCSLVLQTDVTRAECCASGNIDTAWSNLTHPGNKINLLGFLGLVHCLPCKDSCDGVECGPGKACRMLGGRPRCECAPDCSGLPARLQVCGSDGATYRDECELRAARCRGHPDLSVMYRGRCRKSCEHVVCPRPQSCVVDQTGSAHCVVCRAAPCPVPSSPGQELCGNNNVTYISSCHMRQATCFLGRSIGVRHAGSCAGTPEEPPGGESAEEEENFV
Chain of Epidermal growth factor receptor (Homo sapiens) (P00533 whole entry, looked up): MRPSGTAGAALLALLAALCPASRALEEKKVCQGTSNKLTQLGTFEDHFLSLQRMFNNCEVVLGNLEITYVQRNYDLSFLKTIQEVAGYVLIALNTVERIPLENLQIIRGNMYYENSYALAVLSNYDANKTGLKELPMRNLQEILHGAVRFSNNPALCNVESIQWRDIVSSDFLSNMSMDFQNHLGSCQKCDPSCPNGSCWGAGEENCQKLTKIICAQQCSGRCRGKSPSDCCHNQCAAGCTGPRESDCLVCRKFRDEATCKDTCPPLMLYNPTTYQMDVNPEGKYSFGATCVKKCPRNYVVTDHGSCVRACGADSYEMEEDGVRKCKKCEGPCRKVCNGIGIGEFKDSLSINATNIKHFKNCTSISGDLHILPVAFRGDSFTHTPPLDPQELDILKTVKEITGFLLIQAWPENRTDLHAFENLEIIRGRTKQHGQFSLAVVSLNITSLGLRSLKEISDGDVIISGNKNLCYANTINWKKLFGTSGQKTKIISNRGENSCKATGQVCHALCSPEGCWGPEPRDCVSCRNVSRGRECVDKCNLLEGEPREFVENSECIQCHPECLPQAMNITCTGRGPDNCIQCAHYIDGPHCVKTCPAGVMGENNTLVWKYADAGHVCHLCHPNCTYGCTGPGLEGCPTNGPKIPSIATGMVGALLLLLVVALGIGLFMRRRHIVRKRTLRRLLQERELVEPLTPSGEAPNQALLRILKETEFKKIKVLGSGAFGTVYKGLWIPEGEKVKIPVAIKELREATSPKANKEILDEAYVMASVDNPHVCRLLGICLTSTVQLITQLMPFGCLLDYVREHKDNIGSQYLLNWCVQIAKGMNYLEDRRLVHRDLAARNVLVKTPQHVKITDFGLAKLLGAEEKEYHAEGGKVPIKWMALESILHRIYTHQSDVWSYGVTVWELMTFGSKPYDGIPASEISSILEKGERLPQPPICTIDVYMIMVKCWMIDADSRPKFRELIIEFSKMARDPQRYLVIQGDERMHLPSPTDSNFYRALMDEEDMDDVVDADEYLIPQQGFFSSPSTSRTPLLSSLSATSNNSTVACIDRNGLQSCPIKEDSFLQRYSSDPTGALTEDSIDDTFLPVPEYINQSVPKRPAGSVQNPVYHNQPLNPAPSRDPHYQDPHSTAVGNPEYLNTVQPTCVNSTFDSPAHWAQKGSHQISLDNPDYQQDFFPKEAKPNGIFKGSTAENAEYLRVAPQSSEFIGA

With `CC(C)C[C@H]1NC(=O)C([C@@H](C)OCc2ccccc2)NC(=O)[C@@]23C(=O)N[C@@H](Cc4ccccc4)C2[C@H](C)[C@@]2(C)O[C@H]2C3/C=C/C/C=C\CNC1=O` (stereo not given in full), the composite z-score in assay [1] is 0.884; in assay [2] it was -0.261; in assay [3], -0.493; in [5], 1.03; in assay [6], 1.12; in assay [7], 0.583. In addition, the composite z-score in [8] stood at 1.47; in assay [9] it was 0.917; in assay [10], 1.24; in [11], 0.566; in assay [13], 0.905; in assay [14], 0.216. For the same molecule, the composite z-score in [15] is -0.389; in assay [16], -0.118; in assay [17], -0.0553; in assay [18], 0.746; in [19] it was 0.174; in assay [20], 0.888. For the same molecule, the z-score is -0.138 (inactive) in assay [4] and -2.23 in assay [12].
For `CC1=C([C@H](O)CCc2ccccc2)[C@H](CO)n2c(=O)n(-c3ccccc3)c(=O)n2C1`, the composite z-score in assay [1] was -0.385; in assay [2], -0.204; in assay [3] it was -0.48; in assay [5], 0.233; in assay [6], 0.196; in [7] it was 0.167. Further, the composite z-score in assay [8] was -0.0401; in assay [9], 0.231; in [10] it was 0.472; in assay [11] it was -0.679; in [13], 0.209; in [14] it was -0.524. In addition, the composite z-score in assay [15] was -0.604; in assay [16] it was -0.0685; in [17] it was -0.169; in assay [18], -0.0438; in assay [19], -0.395; in [20] it was -0.105. Besides, the z-score was -1.04 (inactive) in assay [4] and -0.508 in [12].
Turning to `C=CC[C@]1(C(=O)NCC(O)CO)COC(c2ccc(OCCCO)cc2)=N1` (stereo not given in full), the composite z-score in [1] is -0.329; in [2], 0.787; in assay [3], 1.05; in assay [5] it was -0.106; in assay [6] it was 0.0993; in [7], -1.18. For the same molecule, the composite z-score in assay [8] was -0.865; in assay [9], -0.463; in assay [10], 1.12; in assay [11], -0.683; in [13] it was -0.531; in assay [14], -0.189. For the same molecule, the composite z-score in assay [15] is 0.202; in assay [16] it was 0.0618; in assay [17], 1.01; in assay [18], -0.21; in assay [19] it was 1.53; in assay [20], -1.21. For the same molecule, the z-score in assay [4] is 0.2 (inactive); in [12], 0.412.
`CCOC(=O)C1=CC[C@@H](c2ccc(OC)cc2)N(S(=O)(=O)c2ccc(C)cc2)[C@H]1CC`: the composite z-score is 0.469 in [1]; 0.607 in assay [2]; 0.88 in [3]; 0.996 in assay [5]; 0.811 in assay [6]; 0.233 in [7]. Besides, the composite z-score in assay [8] was determined as 1.1; in assay [9], 0.106; in assay [10], 0.372; in assay [11], 1.18; in assay [13], 0.349; in assay [14], 1.84. The composite z-score in assay [15] is 0.436; in assay [16], 0.0438; in [17] it was -0.221; in [18] it was 1.48; in assay [19], 0.482; in assay [20], 1. Further, the z-score is -1.27 (inactive) in assay [4] and -2.44 in assay [12].
Regarding `COC(=O)C(CC#Cc1ccc2c(c1)[C@]1(C(=O)N2)[C@H](C(=O)NC[C@H](O)c2ccccc2)[C@H]2C(=O)O[C@H](c3ccccc3)[C@H](c3ccccc3)N2[C@@H]1c1ccccc1OCCO)C(=O)OC`, the composite z-score was found to be 1.19 in [1]; 0.138 in assay [2]; 0.141 in [3]; 1.22 in [5]; 1.19 in assay [6]; 0.308 in assay [7]. In addition, the composite z-score in [8] was 0.866; in [9] it was 0.502; in assay [10], 0.205; in assay [11], 1.45; in assay [13], 0.441; in assay [14], 0.413. Also, the composite z-score in [15] was -0.0643; in assay [16] it was -0.1; in [17], -0.167; in [18], 0.149; in [19], 1.67; in assay [20], 1.61. Further, the z-score was 0.163 (inactive) in assay [4] and -1.92 in [12].
